# Assay results reported in PMC5540273 (PLoS ONE, 2017).
# Where “and” joins values, the source holds several entries; their conditions need not be identical. Identical values can stand only once. Like-named read-outs stand apart in the source and are kept apart here.
# Experiments:
# AAK1 = details: concentration: 1 μM, replicates: in singlicate; n = 1
# ABL1-nonphosphorylated = details: concentration: 1 μM, replicates: in singlicate, n = 1
# ABL1-phosphorylated = details: concentration: 1 μM, replicates: in singlicate, n = 1
# ABL2 = details: concentration: 1 μM, replicates: in singlicate, n = 1
# ACVR1B = details: concentration: 1 μM, replicates: in singlicate, n = 1
# ACVR1 = details: concentration: 1 μM, replicates: in singlicate; n = 1
# ACVR2A = details: concentration: 1 μM, replicates: in singlicate; n = 1
# ACVR2B = details: concentration: 1 μM, replicates: in singlicate, n = 1
# ACVRL1 = details: concentration: 1 μM, replicates: in singlicate, n = 1
# ADCK3 = tested on: T1, ADCK3; details: concentration: 1 μM, replicates: in singlicate; n = 1
# T1 construct: gene CABC1
# ADCK4 = details: concentration: 1 μM, replicates: in singlicate, n = 1
# AKT1 = details: concentration: 1 μM, replicates: in singlicate, n = 1
# AKT2 = details: concentration: 1 μM, replicates: in singlicate, n = 1
# AKT3 = details: concentration: 1 μM, replicates: in singlicate, n = 1
# ALK = details: concentration: 1 μM, replicates: in singlicate, n = 1
# AMPK-alpha1 = tested on: T2, AMPK-alpha1; details: concentration: 1 μM, replicates: in singlicate, n = 1
# T2 construct: gene PRKAA1
# 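Further: KINOMEscan kinase panel screen.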
smiles,measurement,setting,value
NS(=O)(=O)CCc1cccc(Nc2nccc(-c3c(-c4cccc(NC(=O)c5c(F)cccc5F)c4)nn4ccccc34)n2)c1 [GSK336735],%Inh,AAK1,0%
same,%Inh,ABL1-nonphosphorylated,95.3%
same,%Inh,ABL1-phosphorylated,16%
same,%Inh,ABL2,78%
same,%Inh,ACVR1B,7%
same,%Inh,ACVR1,0%
same,%Inh,ACVR2A,0%
same,%Inh,ACVR2B,37%
same,%Inh,ACVRL1,0%
same,%Inh,ADCK3,9%
same,%Inh,ADCK4,42%
same,%Inh,AKT1,0%
same,%Inh,AKT2,16%
same,%Inh,AKT3,0%
same,%Inh,ALK,24%
same,%Inh,AMPK-alpha1,20%
O=C(Nc1cccc(-c2nn3ncccc3c2-c2ccnc(Nc3cccc(C(F)(F)F)c3)n2)c1)c1c(F)cccc1F [GSK299495],%Inh,AAK1,2%
same,%Inh,ABL1-nonphosphorylated,18%
same,%Inh,ABL1-phosphorylated,9%
same,%Inh,ABL2,35%
same,%Inh,ACVR1B,0%
same,%Inh,ACVR1,9%
same,%Inh,ACVR2A,0%
same,%Inh,ACVR2B,0%
same,%Inh,ACVRL1,0%
same,%Inh,ADCK3,1%
same,%Inh,ADCK4,28%
same,%Inh,AKT1,0%
same,%Inh,AKT2,1%
same,%Inh,AKT3,0%
same,%Inh,ALK,22%
same,%Inh,AMPK-alpha1,0%
COc1ccc(CNC(=O)NC2CCN(c3ccnc(Nc4ccc(OC)cc4)n3)C2)cc1 (stereo not drawn) [GSK1379727],%Inh,AAK1,0%
same,%Inh,ABL1-nonphosphorylated,0%
same,%Inh,ABL1-phosphorylated,0%
same,%Inh,ABL2,2%
same,%Inh,ACVR1B,0%
same,%Inh,ACVR1,0%
same,%Inh,ACVR2A,0%
same,%Inh,ACVR2B,0%
same,%Inh,ACVRL1,0%
same,%Inh,ADCK3,3%
same,%Inh,ADCK4,59%
same,%Inh,AKT1,0%
same,%Inh,AKT2,0%
same,%Inh,AKT3,0%
same,%Inh,ALK,28%
same,%Inh,AMPK-alpha1,0%
N#Cc1ccc(-c2cc(-c3c[nH]nc3-c3ccccn3)ccn2)cc1 [GW693028],%Inh,AAK1,0%
same,%Inh,ABL1-nonphosphorylated,7%
same,%Inh,ABL1-phosphorylated,29%
same,%Inh,ABL2,10%
same,%Inh,ACVR1B,56%
same,%Inh,ACVR1,59%
same,%Inh,ACVR2A,0%
same,%Inh,ACVR2B,40%
same,%Inh,ACVRL1,0%
same,%Inh,ADCK3,0%
same,%Inh,ADCK4,20%
same,%Inh,AKT1,0%
same,%Inh,AKT2,0%
same,%Inh,AKT3,0%
same,%Inh,ALK,25%
same,%Inh,AMPK-alpha1,0%
CSc1ccc(-c2cc3ncnc(SCC(=O)O)c3s2)cc1,%Inh,AAK1,0%
same,%Inh,ABL1-nonphosphorylated,0%
same,%Inh,ABL1-phosphorylated,0%
same,%Inh,ABL2,0%
same,%Inh,ACVR1B,0%
same,%Inh,ACVR1,0%
same,%Inh,ACVR2A,0%
same,%Inh,ACVR2B,0%
same,%Inh,ACVRL1,0%
same,%Inh,ADCK3,0%
same,%Inh,ADCK4,0%
same,%Inh,AKT1,0%
same,%Inh,AKT2,0%
same,%Inh,AKT3,0%
same,%Inh,ALK,0%
same,%Inh,AMPK-alpha1,14%
Cl.Oc1cccc(Nc2ccnc3cc(-c4ccncc4)ccc23)c1 [GW494601],%Inh,AAK1,42%
same,%Inh,ABL1-nonphosphorylated,100%
same,%Inh,ABL1-phosphorylated,99.9%
same,%Inh,ABL2,99.4%
same,%Inh,ACVR1B,67%
same,%Inh,ACVR1,99.8%
same,%Inh,ACVR2A,97.2%
same,%Inh,ACVR2B,95%
same,%Inh,ACVRL1,81%
same,%Inh,ADCK3,1%
same,%Inh,ADCK4,68%
same,%Inh,AKT1,0%
same,%Inh,AKT2,0%
same,%Inh,AKT3,0%
same,%Inh,ALK,47%
same,%Inh,AMPK-alpha1,0%
Cl.Cl.Cl.Fc1ccc(-c2ncn(C3CCNCC3)c2-c2ccnc(Nc3ccccc3)n2)cc1 [SB-238039],%Inh,AAK1,0%
same,%Inh,ABL1-nonphosphorylated; 1 µM,0% and 63%
same,%Inh,ABL1-phosphorylated; 1 µM,31% and 12%
same,%Inh,ABL2; 1 µM,5% and 3%
same,%Inh,ACVR1B; 1 µM,58% and 31%
same,%Inh,ACVR1,16%
same,%Inh,ACVR2A,0%
same,%Inh,ACVR2B; 1 µM,0% and 18%
same,%Inh,ACVRL1; 1 µM,20% and 17%
same,%Inh,ADCK3,0%
same,%Inh,ADCK4; 1 µM,25% and 1%
same,%Inh,AKT1; 1 µM,21% and 0%
same,%Inh,AKT2; 1 µM,10% and 7%
same,%Inh,AKT3; 1 µM,24% and 37%
same,%Inh,ALK; 1 µM,21% and 0%
same,%Inh,AMPK-alpha1; 1 µM,15% and 2%
[2H]C([2H])(c1cccc(C(F)(F)F)c1C)n1ccn2c(=O)nc(N3CCOCC3)cc12 [GSK2336394],%Inh,AAK1,0%
same,%Inh,ABL1-nonphosphorylated,0%
same,%Inh,ABL1-phosphorylated,0%
same,%Inh,ABL2,17%
same,%Inh,ACVR1B,0%
same,%Inh,ACVR1,0%
same,%Inh,ACVR2A,0%
same,%Inh,ACVR2B,1%
same,%Inh,ACVRL1,31%
same,%Inh,ADCK3,8%
same,%Inh,ADCK4,28%
same,%Inh,AKT1,0%
same,%Inh,AKT2,0%
same,%Inh,AKT3,0%
same,%Inh,ALK,17%
same,%Inh,AMPK-alpha1,0%
COc1cc2c(cc1OCCN1CCN(C)CC1)ncc1c3ccc(C#N)cc3[nH]c21,%Inh,AAK1,96.2%
same,%Inh,ABL1-nonphosphorylated,82%
same,%Inh,ABL1-phosphorylated,69%
same,%Inh,ABL2,6%
same,%Inh,ACVR1B,0%
same,%Inh,ACVR1,0%
same,%Inh,ACVR2A,10%
same,%Inh,ACVR2B,0%
same,%Inh,ACVRL1,0%
same,%Inh,ADCK3,0%
same,%Inh,ADCK4,3%
same,%Inh,AKT1,0%
same,%Inh,AKT2,18%
same,%Inh,AKT3,0%
same,%Inh,ALK,0%
same,%Inh,AMPK-alpha1,10%
COc1ccc(Nc2ncc(C#N)c(Nc3ccccc3C(N)=O)n2)cc1N1CCN(C)CC1.Cl [GSK1558669],%Inh,AAK1,97.2%
same,%Inh,ABL1-nonphosphorylated,100%
same,%Inh,ABL1-phosphorylated,100%
same,%Inh,ABL2,99.2%
same,%Inh,ACVR1B,33%
same,%Inh,ACVR1,33%
same,%Inh,ACVR2A,0%
same,%Inh,ACVR2B,0%
same,%Inh,ACVRL1,0%
same,%Inh,ADCK3,0%
same,%Inh,ADCK4,52%
same,%Inh,AKT1,8%
same,%Inh,AKT2,63%
same,%Inh,AKT3,0%
same,%Inh,ALK,95.7%
same,%Inh,AMPK-alpha1,97.3%
CNc1ncnc2[nH]ncc12 [SKF-18355],%Inh,AAK1,0%
same,%Inh,ABL1-nonphosphorylated,34%
same,%Inh,ABL1-phosphorylated,11%
same,%Inh,ABL2,0%
same,%Inh,ACVR1B,4%
same,%Inh,ACVR1,0%
same,%Inh,ACVR2A,4%
same,%Inh,ACVR2B,40%
same,%Inh,ACVRL1,0%
same,%Inh,ADCK3,0%
same,%Inh,ADCK4,10%
same,%Inh,AKT1,0%
same,%Inh,AKT2,0%
same,%Inh,AKT3,4%
same,%Inh,ALK,0%
same,%Inh,AMPK-alpha1,0%
Cc1nnc(-c2ccc3occ(-c4ccc(C(C)O)cc4)c3c2)o1 (stereo not drawn),%Inh,AAK1,23%
same,%Inh,ABL1-nonphosphorylated,64%
same,%Inh,ABL1-phosphorylated,36%
same,%Inh,ABL2,8%
same,%Inh,ACVR1B,14%
same,%Inh,ACVR1,15%
same,%Inh,ACVR2A,9%
same,%Inh,ACVR2B,27%
same,%Inh,ACVRL1,8%
same,%Inh,ADCK3,0%
same,%Inh,ADCK4,0%
same,%Inh,AKT1,17%
same,%Inh,AKT2,0%
same,%Inh,AKT3,4%
same,%Inh,ALK,0%
same,%Inh,AMPK-alpha1,0%
